# “And” between values parts separate entries of the source, which are not always exact repeats. Equal entries are not always repeated. Out of some 5,500 compounds screened, about 2,000 (36%) were called active. Roughly 18% stayed inconclusive and do not appear here. The list shows a part of the results. Unmarked numbers belong to inactive results. Rule as the data show it: active = normalized growth mostly below about 0.91 (no sharp cut-off); inconclusive = no clear call, values can overlap the other calls; inactive = mostly above about 0.92.
# Experiment: chemical genetic growth profiling, strain panel (AID 1159580);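 also: tested at 20 µM; growth read once vehicle control cultures reached saturation at 30 °C; 1 = growth at the plate median or of vehicle wells; lower values mean less growth of the strain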
# Conditions: growth OD
# [1] = S. cerevisiae deletion strains, locus YAL013W, strain DEP1, active compounds read low
# [2] = S. cerevisiae deletion strains, locus YBR229C, strain ROT2, active compounds read low
# [3] = S. cerevisiae deletion strains, locus YDL101C, strain DUN1, active compounds read low
# [4] = S. cerevisiae deletion strains, locus YDL134C, strain PPH21, active compounds read low
# [5] = S. cerevisiae deletion strains, locus YDR150W, strain NUM1, active compounds read low
# [6] = S. cerevisiae deletion strains, locus YEL061C, strain CIN8, active compounds read low
# [7] = S. cerevisiae deletion strains, locus YGR078C, strain PAC10, active compounds read low
# [8] = S. cerevisiae deletion strains, locus YGR229C, strain SMI1, active compounds read low
# [9] = S. cerevisiae deletion strains, locus YHR030C, strain SLT2, active compounds read low
# [10] = S. cerevisiae deletion strains, locus YHR087W, strain rtc3, active compounds read low
# [11] = S. cerevisiae deletion strains, locus YJR043C, strain POL32, active compounds read low
# [12] = S. cerevisiae deletion strains, locus YJR075W, strain HOC1, active compounds read low
# [13] = S. cerevisiae deletion strains, locus YKL190W, strain CNB1, active compounds read low
# [14] = S. cerevisiae deletion strains, locus YLR039C, strain RIC1, active compounds read low
# [15] = S. cerevisiae deletion strains, locus YLR058C, strain SHM2 (second series), active compounds read low
# [16] = S. cerevisiae deletion strains, locus YLR085C, strain ARP6, active compounds read low
# [17] = S. cerevisiae deletion strains, locus YLR262C, strain YPT6, active compounds read low
# [18] = S. cerevisiae deletion strains, locus YML094W, strain GIM5, active compounds read low
# [19] = S. cerevisiae deletion strains, locus YMR219W, strain ESC1, active compounds read low
# [20] = S. cerevisiae deletion strains, locus YMR263W, strain SAP30, active compounds read low
# [21] = S. cerevisiae deletion strains, locus YMR307W, strain GAS1, active compounds read low
# [22] = S. cerevisiae deletion strains, locus YNL153C, strain GIM3, active compounds read low
# [23] = S. cerevisiae deletion strains, locus YNL298W, strain CLA4 (second series), active compounds read low
# [24] = S. cerevisiae deletion strains, locus YNL322C, strain KRE1, active compounds read low
# [25] = S. cerevisiae deletion strains, locus YNR030W, strain Alg12, active compounds read low
# [26] = S. cerevisiae deletion strains, locus YOL006C, strain TOP1, active compounds read low
# [27] = S. cerevisiae deletion strains, locus YPL055C, strain LGE1, active compounds read low
# [28] = S. cerevisiae deletion strains, locus YPL241C, strain CIN2, active compounds read low
# [29] = S. cerevisiae deletion strains, locus YPR135W, strain CTF4, active compounds read low
# [30] = S. cerevisiae strains, strain wild type, active compounds read low
structure (smiles),measurement,setting,value
O=C(NNC(=S)Nc1cccc(Cl)c1)C1CC1,normalized growth,[1],0.987
same,normalized growth,[2],0.951
same,normalized growth,[3],0.963
same,normalized growth,[4],0.99
same,normalized growth,[5],0.917
same,normalized growth,[6],0.857 (active)
same,normalized growth,[7],0.956
same,normalized growth,[8],1
same,normalized growth,[9],0.489 (active)
same,normalized growth,[10],0.986
same,normalized growth,"S. cerevisiae deletion strains, locus YJL187C, strain SWE1, active compounds read low",0.967
same,normalized growth,[11],0.942
same,normalized growth,[12],0.986
same,normalized growth,[13],0.913 (active)
same,normalized growth,[14],0.749 (active)
same,normalized growth,[15],0.998
same,normalized growth,[16],0.673 (active)
same,normalized growth,[17],0.949
same,normalized growth,[18],0.796 (active)
same,normalized growth,[19],0.988
same,normalized growth,[20],0.975
same,normalized growth,[21],0.684
same,normalized growth,[22],0.965
same,normalized growth,[23],0.782 (active)
same,normalized growth,[24],1.05
same,normalized growth,[25],0.859 (active)
same,normalized growth,[26],0.384 (active)
same,normalized growth,[27],0.735 (active)
same,normalized growth,[28],0.784 (active)
same,normalized growth,[29],0.69
same,normalized growth,[30],0.953
O=C(NNC(=S)Nc1cccc(Cl)c1)c1ccncc1,normalized growth,[1],0.977
same,normalized growth,[2],0.996
same,normalized growth,[3],0.983
same,normalized growth,[4],0.995
same,normalized growth,[5],0.95
same,normalized growth,[6],1
same,normalized growth,[7],0.983
same,normalized growth,[8],0.997
same,normalized growth,[9],1
same,normalized growth,[10],1
same,normalized growth,[11],0.98
same,normalized growth,[12],1.01
same,normalized growth,[13],1.01
same,normalized growth,[14],1.04
same,normalized growth,[15],0.981
same,normalized growth,[16],0.989
same,normalized growth,[17],0.99
same,normalized growth,[18],1.01
same,normalized growth,[19],0.991
same,normalized growth,[20],0.994
same,normalized growth,[21],1.02
same,normalized growth,"S. cerevisiae deletion strains, locus YNL128W, strain TEP1, active compounds read low",0.995
same,normalized growth,[22],0.986
same,normalized growth,[23],0.965
same,normalized growth,[24],0.991
same,normalized growth,[25],0.951
same,normalized growth,[27],0.914
same,normalized growth,[28],0.992
same,normalized growth,[29],0.938
C[C@@H]1O[C@@H](O[C@H]2[C@H](Oc3cc(O)c4c(=O)cc(-c5ccc(O)cc5)oc4c3)O[C@H](CO)[C@@H](O)[C@@H]2O)[C@H](O)[C@H](O)[C@H]1O,normalized growth,[1],0.994
same,normalized growth,"S. cerevisiae deletion strains, locus YBR021W, strain FUR4, active compounds read low",1
same,normalized growth,[2],1
same,normalized growth,"S. cerevisiae deletion strains, locus YCL029C, strain bik1, active compounds read low",0.977
same,normalized growth,"S. cerevisiae deletion strains, locus YDL035C, strain GPR1, active compounds read low",1
same,normalized growth,"S. cerevisiae deletion strains, locus YDL074C, strain BRE1, active compounds read low",0.933
same,normalized growth,[3],0.998
same,normalized growth,[4],1.07
same,normalized growth,"S. cerevisiae deletion strains, locus YDL185W, strain tfp1, active compounds read low",0.95
same,normalized growth,"S. cerevisiae deletion strains, locus YDL192W, strain arf1, active compounds read low",0.998
same,normalized growth,"S. cerevisiae deletion strains, locus YDR101C, strain arx1, active compounds read low",0.937
same,normalized growth,"S. cerevisiae deletion strains, locus YDR162C, strain NBP2, active compounds read low",1.01
same,normalized growth,"S. cerevisiae deletion strains, locus YDR318W, strain mcm21, active compounds read low",1
same,normalized growth,"S. cerevisiae deletion strains, locus YDR388W, active compounds read low",0.996
same,normalized growth,"S. cerevisiae deletion strains, locus YDR502C, strain sam2, active compounds read low",0.99
same,normalized growth,[6],1
same,normalized growth,"S. cerevisiae deletion strains, locus YER110C, active compounds read low",0.982
same,normalized growth,"S. cerevisiae deletion strains, locus YER155C, strain BEM2, active compounds read low",0.991
same,normalized growth,"S. cerevisiae deletion strains, locus YER167W, strain BCK2, active compounds read low",0.994
same,normalized growth,"S. cerevisiae deletion strains, locus YGL078C, strain dbp3, active compounds read low",0.981
same,normalized growth,"S. cerevisiae deletion strains, locus YGL086W, strain mad1, active compounds read low",0.954
same,normalized growth,"S. cerevisiae deletion strains, locus YGL248W, strain PDE1, active compounds read low",1.02
same,normalized growth,"S. cerevisiae deletion strains, locus YGR135W, strain pre9, active compounds read low",1.02
same,normalized growth,"S. cerevisiae deletion strains, locus YGR252W, strain gcn5, active compounds read low",1.11
same,normalized growth,[9],0.989 and 1.02
same,normalized growth,"S. cerevisiae deletion strains, locus YHR079C, strain IRE1 (second series), active compounds read low",0.976
same,normalized growth,"S. cerevisiae deletion strains, locus YHR079C, strain IRE1, active compounds read low",1.03
same,normalized growth,"S. cerevisiae deletion strains, locus YHR094C, strain hxt1, active compounds read low",0.99
same,normalized growth,"S. cerevisiae deletion strains, locus YHR129C, strain ARP1, active compounds read low",1.02
same,normalized growth,"S. cerevisiae deletion strains, locus YHR200W, strain rpn10, active compounds read low",0.988
same,normalized growth,"S. cerevisiae deletion strains, locus YIL066C, strain RNR3, active compounds read low",0.994
same,normalized growth,"S. cerevisiae deletion strains, locus YIL073C, strain SPO22, active compounds read low",0.981
same,normalized growth,"S. cerevisiae deletion strains, locus YIL125W, strain kgd1, active compounds read low",0.972
same,normalized growth,"S. cerevisiae deletion strains, locus YIR030C, strain dcg1, active compounds read low",0.983
same,normalized growth,"S. cerevisiae deletion strains, locus YJL095W, strain BCK1, active compounds read low",1.03 and 0.992
same,normalized growth,"S. cerevisiae deletion strains, locus YJL134W, strain LCB3, active compounds read low",0.992
same,normalized growth,"S. cerevisiae deletion strains, locus YJL168C, strain set2, active compounds read low",1
same,normalized growth,"S. cerevisiae deletion strains, locus YJL187C, strain SWE1 (second series), active compounds read low",0.995
same,normalized growth,[11],0.993
same,normalized growth,"S. cerevisiae deletion strains, locus YJR066W, strain TOR1, active compounds read low",0.981
same,normalized growth,"S. cerevisiae deletion strains, locus YKL009W, strain mrt4, active compounds read low",0.955
same,normalized growth,"S. cerevisiae deletion strains, locus YKL068W, active compounds read low",0.987
same,normalized growth,"S. cerevisiae deletion strains, locus YKL085W, strain MDH1 (second series), active compounds read low",0.981
same,normalized growth,"S. cerevisiae deletion strains, locus YKL085W, strain MDH1, active compounds read low",0.981
same,normalized growth,"S. cerevisiae deletion strains, locus YKR001C, strain vps1, active compounds read low",0.982
same,normalized growth,[14],0.963
same,normalized growth,"S. cerevisiae deletion strains, locus YLR058C, strain SHM2, active compounds read low",0.998
same,normalized growth,"S. cerevisiae deletion strains, locus YLR102C, strain apc9, active compounds read low",0.987
same,normalized growth,"S. cerevisiae deletion strains, locus YLR113W, strain HOG1, active compounds read low",0.967
same,normalized growth,[17],0.95
same,normalized growth,"S. cerevisiae deletion strains, locus YLR268W, strain sec22, active compounds read low",0.951
same,normalized growth,"S. cerevisiae deletion strains, locus YLR330W, strain CHS5, active compounds read low",0.979
same,normalized growth,"S. cerevisiae deletion strains, locus YLR342W, strain FKS1 (second series), active compounds read low",1.01
same,normalized growth,"S. cerevisiae deletion strains, locus YLR371W, strain rom2, active compounds read low",0.98
same,normalized growth,"S. cerevisiae deletion strains, locus YLR418C, strain cdc73, active compounds read low",1.01
same,normalized growth,"S. cerevisiae deletion strains, locus YML016C, strain PPZ1, active compounds read low",0.995
same,normalized growth,"S. cerevisiae deletion strains, locus YML032C, strain rad52, active compounds read low",1.04
same,normalized growth,"S. cerevisiae deletion strains, locus YML124C, strain tub3, active compounds read low",0.978
same,normalized growth,"S. cerevisiae deletion strains, locus YMR078C, strain ctf18, active compounds read low",0.975
same,normalized growth,"S. cerevisiae deletion strains, locus YMR223W, strain ubp8, active compounds read low",1
same,normalized growth,[20],0.985
same,normalized growth,[21],1.05
same,normalized growth,"S. cerevisiae deletion strains, locus YNL067W, strain RPL9B, active compounds read low",0.999
same,normalized growth,"S. cerevisiae deletion strains, locus YNL183C, strain NPR1, active compounds read low",0.963
same,normalized growth,"S. cerevisiae deletion strains, locus YNL233W, strain BNI4, active compounds read low",0.988
same,normalized growth,"S. cerevisiae deletion strains, locus YNL250W, strain rad50, active compounds read low",0.955
same,normalized growth,"S. cerevisiae deletion strains, locus YNL271C, strain bni1, active compounds read low",0.981
same,normalized growth,"S. cerevisiae deletion strains, locus YNL298W, strain CLA4, active compounds read low",0.991
same,normalized growth,"S. cerevisiae deletion strains, locus YNL307C, strain MCK1, active compounds read low",0.971
same,normalized growth,"S. cerevisiae deletion strains, locus YNR052C, strain pop2, active compounds read low",1.01
same,normalized growth,[26],0.99
same,normalized growth,"S. cerevisiae deletion strains, locus YOL012C, strain htz1",0.768
same,normalized growth,"S. cerevisiae deletion strains, locus YOL147C, strain pex11, active compounds read low",0.992
same,normalized growth,"S. cerevisiae deletion strains, locus YOR061W, strain CKA2, active compounds read low",0.997
same,normalized growth,"S. cerevisiae deletion strains, locus YOR069W, strain VPS5, active compounds read low",0.994
same,normalized growth,"S. cerevisiae deletion strains, locus YOR136W, strain idh2, active compounds read low",0.965
same,normalized growth,"S. cerevisiae deletion strains, locus YOR144C, strain elg1, active compounds read low",0.996
same,normalized growth,"S. cerevisiae deletion strains, locus YOR184W, strain ser1, active compounds read low",0.993
same,normalized growth,"S. cerevisiae deletion strains, locus YOR231W, strain MKK1, active compounds read low",0.989
same,normalized growth,"S. cerevisiae deletion strains, locus YOR316C, strain cot1, active compounds read low",0.981
same,normalized growth,"S. cerevisiae deletion strains, locus YPL256C, strain CLN2, active compounds read low",1
same,normalized growth,"S. cerevisiae deletion strains, locus YPR119W, strain clb2, active compounds read low",0.978
same,normalized growth,"S. cerevisiae deletion strains, locus YPR141C, strain kar3, active compounds read low",0.986
same,normalized growth,"S. cerevisiae deletion strains, locus YPR163C, strain tif3, active compounds read low",0.992
same,normalized growth,"S. cerevisiae deletion strains, locus YPR167C, strain met16, active compounds read low",0.981
same,normalized growth,"S. cerevisiae deletion strains, strain wtn01, active compounds read low",0.948
same,normalized growth,[30],0.998
CC(C)(C)NCC(O)COc1cccc2[nH]c(=O)[nH]c12 (stereo not given),normalized growth,"S. cerevisiae deletion strains, locus YAL040C, strain CLN3, active compounds read low",1.02
same,normalized growth,"S. cerevisiae deletion strains, locus YCL061C, strain MRC1 (second series), active compounds read low",1.01
same,normalized growth,[5],1
same,normalized growth,"S. cerevisiae deletion strains, locus YDR363W, strain ESC2, active compounds read low",1.01
same,normalized growth,"S. cerevisiae deletion strains, locus YER002W, strain NOP16, active compounds read low",1.02
same,normalized growth,[12],1.01
same,normalized growth,[20],1
same,normalized growth,"S. cerevisiae deletion strains, locus YNL175C, strain NOP13, active compounds read low",1.03
same,normalized growth,"S. cerevisiae deletion strains, locus YNL197C, strain WHI3, active compounds read low",1.02
same,normalized growth,"S. cerevisiae deletion strains, locus YNL224C, strain SQS1, active compounds read low",0.991
same,normalized growth,[24],1.03
same,normalized growth,"S. cerevisiae deletion strains, locus YOR083W, strain WHI5 (second series), active compounds read low",0.988
same,normalized growth,[28],1
